Measurements as given in PubChem BioAssay (NCATS).
Inconclusive results are not listed. Entries that show only a call come without a potency. Activity calls are given as the source filed them. Calls come from the whole dose curve; as a rule, active = well fitted curve in the direction sought with a large enough effect; inconclusive = small, poorly fitted or top-dose-only effect, or another doubt; inactive = no such curve, though single readings can be large; an effect the other way counts as inactive or inconclusive.

Experiments:
[1] = Quantitative highthroughput screen to assess conditional lethalithy of NOMO1 cells grown in RPMI1640 with untreated serum (RPMI+s) (AID 1963876); note: nearly all actives have a fitted effect of over 35% in size; note: potency is the fitted concentration of half-maximal effect
Procedure, shortened: (§1)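 Each medium arm—HPLM with 10% dialyzed FBS, or RPMI1640 with 5 mM glucose and 10% untreated or dialyzed FBS—was screened against an 11-point, 3-fold compound titration for 48 h at 37 °C, with CellTiter-Glo luminescence as endpoint.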

[2] = Quantitative highthroughput screen to assess conditional lethalithy of NOMO1 cells grown in Human Plasma-Like Medium with dialyzed fetal bovine serum (HPLM+ds) (AID 1963878); note: nearly all actives have a fitted effect of over 35% in size; note: potency is the fitted concentration of half-maximal effect
Procedure, shortened: as §1

[3] = Quantitative highthroughput screen to assess conditional lethalithy of P12 Ichikawa cells grown in Human Plasma-Like Medium with dialyzed fetal bovine serum (HPLM+ds) (AID 1963879); details: Potency: viability; note: nearly all actives have a fitted effect of over 35% in size; note: potency is the fitted concentration of half-maximal effect; for viability: series mostly up to about 46 µM
Procedure, shortened: as §1

[4] = Quantitative highthroughput screen to assess conditional lethalithy of P12 Ichikawa cells grown in RPMI1640 with dialyzed fetal bovine serum (RPMI+ds) (AID 1963880); details: Potency: P12-Ichikawa viability; note: nearly all actives have a fitted effect of over 35% in size; note: potency is the fitted concentration of half-maximal effect
Procedure, shortened: as §1

[5] = Quantitative highthroughput screen to assess conditional lethalithy of SEM cells grown in Human Plasma-Like Medium with dialyzed fetal bovine serum (HPLM+ds) (AID 1963882); note: nearly all actives have a fitted effect of over 35% in size; note: potency is the fitted concentration of half-maximal effect; for viability: series mostly up to about 46 µM
Procedure, shortened: as §1

[6] = Quantitative highthroughput screen to assess conditional lethalithy of SEM cells grown in RPMI1640 with dialyzed fetal bovine serum (RPMI+ds) (AID 1963884); note: nearly all actives have a fitted effect of over 35% in size; note: potency is the fitted concentration of half-maximal effect; for viability: series mostly up to about 46 µM
Procedure, shortened: as §1

[7] = Quantitative highthroughput screen to assess conditional lethalithy of P12 Ichikawa cells grown in RPMI1640 with untreated serum (RPMI+s) (AID 1963881); details: Potency: viability; note: nearly all actives have a fitted effect of over 35% in size; note: potency is the fitted concentration of half-maximal effect; for viability: series mostly up to about 46 µM
Procedure, shortened: as §1

[8] = Quantitative highthroughput screen to assess conditional lethalithy of SEM cells grown in RPMI1640 with unreated serum (RPMI+s) (AID 1963883); note: nearly all actives have a fitted effect of over 35% in size; note: potency is the fitted concentration of half-maximal effect
Procedure, shortened: as §1

[9] = Cellular viability qHTS for adrenocortical cancer (ACC) cell line SW-13 (AID 1963989); details: SW-13 ACC cells viability, CellTiter-Glo, 48 h; activity (max response): stronger effect = lower value;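 note: cells grown in serum-free medium with ITS supplement; nearly all actives have a fitted effect of over 65% in size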
Procedure, shortened: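 48 h treatment, SW-13 in ITS/DMEM serum-free; doses up to 46 uM; readout CellTiter-Glo luminescence; curve fit four-parameter logistic.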

[10] = Cellular viability qHTS for adrenocortical cancer (ACC) cell line NCI-H295R (AID 1963990); note: nearly all actives have a fitted effect of over 60% in size
Procedure, shortened: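 Compound titrations (up to 46 uM final) are applied to NCI-H295R cultures for 48 h at 37C. Viable cell number is estimated by CellTiter-Glo signal, normalised to DMSO and doxorubicin controls.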

| SMILES | Potency [1] | Potency [2] | Potency [3] | Potency [4] | Potency [5] | Potency [6] | Potency [7] | Potency [8] | activity (max response) [9] | Potency [10] |
| --- | --- | --- | --- | --- | --- | --- | --- | --- | --- | --- |
| Cc1ccccc1C(C(=O)NC1CCCC1)N(C(=O)Cn1cnc2ccccc21)c1cccc(F)c1 (centres undefined) | inactive | inactive | inactive | inactive | inactive | inactive | – | – | – | – |
| CCCCN(CCCC)CC(O)c1cc(Cl)cc2c1-c1ccc(Cl)cc1C2=Cc1ccc(Cl)cc1 (centres undefined) | inactive | inactive | inactive | inactive | inactive | inactive | inactive | inactive | – | – |
| Cc1cccc(N(C)C(=S)Oc2ccc3ccccc3c2)c1 | inactive | inactive | inactive | – | inactive | inactive | inactive | inactive | 2.38% (inactive) | inactive |
| CC(COc1ccccc1)N(CCCl)Cc1ccccc1 (centres undefined) | 166 nM (active) | 209 nM (active) | – | 2960 nM (active) | inactive | inactive | 2640 nM (active) | inactive | -3.42% (inactive) | inactive |
| CN(C)N=Nc1nc[nH]c1C(N)=O | inactive | inactive | 2640 nM (active) | – | inactive | 833 nM (active) | 2090 nM (active) | – | – | – |
| C#C[C@]1(O)CC[C@H]2[C@H]3CCc4cc(OC)ccc4[C@H]3CC[C@@]21C | inactive | inactive | inactive | inactive | inactive | inactive | inactive | inactive | – | – |
| CC[C@]1(O)C[C@H]2CN(CCC3=c4ccccc4=N[C]3[C@@](C(=O)OC)(c3cc4c(cc3OC)N(C)[C@H]3[C@@](O)(C(N)=O)[C@H](O)[C@]5(CC)C=CCN6CC[C@]43[C@@H]65)C2)C1 | 93.5 nM (active) | 14.8 nM (active) | 83.3 nM (active) | 132 nM (active) | 118 nM (active) | 118 nM (active) | 66.2 nM (active) | 59 nM (active) | – | – |
